Many of the other results were omitted from the sample, so hits are more common in it than they were.
miR-122 inh: raises miR-122 sensor activity in Huh7 cells; 340,000 compounds, 0.14% hits; Huh7 psiCHECK-miR122 Renilla luciferase sensor, 48 h; activation, % at 12.5 µM;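 active = mean activation of 30% or more, with every replicate also reaching 30%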;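 note: 0% = median of neutral control wells and 100% = median of positive control wells; higher luciferase signal means stronger suppression of miR-122 activity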
Starred values were filed as active, the others as inactive.

Results for CCC1=Nc2cc(C(=O)NCc3ccco3)ccc2Sc2ccc(C)cc21 ?
miR-122 inh: -119

Results for COc1ccc(NS(=O)(=O)c2cc(OC)ccc2OC)cc1 ?
miR-122 inh: -130

How did C[C@H]1CN([C@@H](C)CO)C(=O)c2cc(-c3cccc(F)c3)cnc2O[C@@H]1CN(C)Cc1ccncc1 do in these assays?
miR-122 inh: 1

Results for CNC[C@@H]1Oc2cc(C#CC3CCCCC3)ccc2S(=O)(=O)N([C@@H](C)CO)C[C@@H]1C ?
miR-122 inh: 51*

How did C[C@@H]1CN([C@H](C)CO)C(=O)c2cc(-c3ccc(C(=O)N(C)C)cc3)cnc2O[C@H]1CN(C)Cc1ccc(C(=O)O)cc1 do in these assays?
miR-122 inh: 0

What do the screens show for `N#C/C(=C\c1ccc(N2CCOCC2)o1)C(=O)NCC1CCCO1` (stereo not drawn)?
miR-122 inh: 36*

What do the screens show for `COc1cccc(-c2cnc3c(c2)C(=O)N([C@@H](C)CO)C[C@@H](C)[C@@H](CN(C)CC2CCOCC2)O3)c1`?
miR-122 inh: 2

Results for O=C(Nc1ccc(S(=O)(=O)NCC2CCCO2)cc1)c1cccc(F)c1 (stereo not drawn) ?
miR-122 inh: -91

Results for C[C@H](CO)N1C[C@H](C)[C@H](CN(C)CC2CCOCC2)Oc2ncc(C#Cc3cccc(F)c3)cc2C1=O ?
miR-122 inh: -7

Results for C[C@@H]1CN([C@@H](C)CO)C(=O)Cc2cc(NC(=O)C3CCCCC3)ccc2O[C@H]1CN(C)Cc1ccncc1 ?
miR-122 inh: 3

Results for CCn1c(SCC(=O)Nc2ccc(N3CCOCC3)cc2)nnc1-c1ccc(OC)cc1 ?
miR-122 inh: -142

What do the screens show for `CC(=O)N1[C@H](CNC(=O)C2CC2)[C@H](c2ccc(-c3ccccc3)cc2)[C@@H]1CO`?
miR-122 inh: -150

What do the screens show for `C[C@H](CO)N1C[C@H](C)[C@H](CN(C)C(=O)Cc2ccncc2)Oc2ncc(C#CCN(C)C)cc2C1=O`?
miR-122 inh: -6

What do the screens show for `COc1ccc(NC(=O)COC(=O)CCCc2c[nH]c3ccccc23)cc1`?
miR-122 inh: 36*

What do the screens show for `C[C@H](CO)N1C[C@H](C)[C@@H](CN(C)Cc2ccccn2)Oc2cc(-c3cccnc3)ccc2S1(=O)=O`?
miR-122 inh: -7

How did C[C@@H]1CN([C@H](C)CO)S(=O)(=O)c2ccc(-c3ccccc3)cc2O[C@H]1CN(C)Cc1cccnc1 do in these assays?
miR-122 inh: -17

Results for Cc1cc(C)cc(NC(=O)c2ccc(CSc3nnc(C)s3)cc2)c1 ?
miR-122 inh: 34*

How did Cc1ccc(NC(=O)c2nc(C)n(-c3ccc([N+](=O)[O-])cc3)n2)cc1 do in these assays?
miR-122 inh: 43*

How did C[C@H]1CN([C@@H](C)CO)S(=O)(=O)c2ccc(Br)cc2O[C@@H]1CN(C)C(=O)Nc1ccc2c(c1)OCO2 do in these assays?
miR-122 inh: -1

What do the screens show for `C[C@@H]1CN([C@@H](C)CO)C(=O)c2cc(-c3cccc(F)c3)cnc2O[C@@H]1CN(C)C(=O)Nc1ccccc1F`?
miR-122 inh: -9

How did COCC(=O)N(C)C[C@H]1Oc2cc(Br)ccc2S(=O)(=O)N([C@@H](C)CO)C[C@H]1C do in these assays?
miR-122 inh: 7

Results for C[C@H](CO)N1C[C@H](C)[C@@H](CN(C)C(=O)Nc2ccc(F)cc2)Oc2c(NS(=O)(=O)c3ccccc3)cccc2C1=O ?
miR-122 inh: -128

What do the screens show for `CNC[C@H]1Oc2cc(C#C[C@H](C)O)ccc2S(=O)(=O)N([C@H](C)CO)C[C@@H]1C`?
miR-122 inh: -1

How did CCN(CC)c1ccc(C(=C2C=CC(=[N+](CC)CC)C=C2)c2ccc(N(CC)CC)cc2)cc1 do in these assays?
miR-122 inh: 38*

How did C/C=C/c1cnc2c(c1)C(=O)N([C@H](C)CO)C[C@H](C)[C@@H](CN(C)C(=O)c1cccnc1)O2 do in these assays?
miR-122 inh: 1

How did C[C@@H]1CN([C@@H](C)CO)C(=O)c2cc(-c3cncnc3)cnc2O[C@H]1CN(C)Cc1ccc(F)cc1 do in these assays?
miR-122 inh: 5

How did C[C@H](O)C#Cc1ccc2c(c1)O[C@@H](CN(C)Cc1ccc(-c3ccccc3)cc1)[C@H](C)CN([C@H](C)CO)S2(=O)=O do in these assays?
miR-122 inh: 45*

How did C[C@@H]1CN([C@H](C)CO)S(=O)(=O)c2ccc(C#CC(C)(C)O)cc2O[C@H]1CN(C)C(=O)C1CCC1 do in these assays?
miR-122 inh: 3

What do the screens show for `CCCNC(=O)C[C@H]1CC[C@H]2[C@H](COc3ccc(NC(=O)c4ccc5c(c4)OCO5)cc3C(=O)N2C)O1`?
miR-122 inh: -122

How did COc1cccc(-c2cnc3c(c2)C(=O)N([C@H](C)CO)C[C@H](C)[C@H](CN(C)S(=O)(=O)c2ccc(F)cc2)O3)c1 do in these assays?
miR-122 inh: -16

What do the screens show for `C[C@H](CO)N1C[C@H](C)[C@H](CN(C)C(=O)C2CCCCC2)Oc2ncc(-c3ccccc3F)cc2C1=O`?
miR-122 inh: -1

What do the screens show for `C[C@H]1CN([C@@H](C)CO)C(=O)c2cccc(NC(=O)c3ccncc3)c2O[C@@H]1CN(C)CC1CCCCC1`?
miR-122 inh: -91

How did CCC(=O)N(C)C[C@@H]1Oc2cc(C#Cc3cccnc3)ccc2S(=O)(=O)N([C@@H](C)CO)C[C@@H]1C do in these assays?
miR-122 inh: 4

Results for C[C@@H]1CN([C@H](C)CO)C(=O)c2cccc(NC(=O)Nc3ccccc3)c2O[C@H]1CN(C)Cc1ccc(C(F)(F)F)cc1 ?
miR-122 inh: -107

Results for COc1ccc(-c2cnc3c(c2)C(=O)N([C@@H](C)CO)C[C@@H](C)[C@H](CN(C)C(=O)C2CCOCC2)O3)cc1 ?
miR-122 inh: 0

How did C[C@H]1CN([C@@H](C)CO)S(=O)(=O)c2ccc(-c3ccc(C(=O)N(C)C)cc3)cc2O[C@H]1CN(C)C(=O)C1CCOCC1 do in these assays?
miR-122 inh: 7

What do the screens show for `CCC(=O)Nc1ccc2c(c1)C(=O)N(C)C[C@H](OC)[C@H](C)CN(C(C)=O)[C@H](C)CO2`?
miR-122 inh: 2

Results for CCN1CCN(Cc2ccc(NC(=O)c3ccc(C)c(NC(=O)c4c[nH]c5cc(C(F)(F)F)ccc5c4=O)c3)cc2C(F)(F)F)CC1 ?
miR-122 inh: 33*

How did C[C@@H]1CN([C@@H](C)CO)C(=O)c2cc(C#CC(C)(C)O)cnc2O[C@@H]1CN(C)C(=O)C1CC1 do in these assays?
miR-122 inh: -9

How did C[C@H]1CN([C@@H](C)CO)S(=O)(=O)c2ccc(-c3ccncc3)cc2O[C@@H]1CN(C)Cc1cncnc1 do in these assays?
miR-122 inh: -9

Results for C/C(=N\NC(=O)C(C)Oc1ccc([N+](=O)[O-])cc1)c1ccccn1 (stereo not drawn) ?
miR-122 inh: 32*

Results for C[C@H](CO)N1C[C@H](C)[C@H](CN(C)Cc2ccccc2)Oc2ncc(-c3cncnc3)cc2C1=O ?
miR-122 inh: 0

Results for C[C@@H]1CN([C@H](C)CO)S(=O)(=O)c2ccc(C#CC3CC3)cc2O[C@@H]1CN(C)C(=O)C1CC1 ?
miR-122 inh: 14

How did FC(F)(F)c1cnc(N2CCCN(C(=S)Nc3ccccc3)CC2)c(Cl)c1 do in these assays?
miR-122 inh: 37*

What do the screens show for `C/C=C/c1ccc2c(c1)O[C@H](CN(C)C(=O)c1cccnc1)[C@H](C)CN([C@@H](C)CO)S2(=O)=O`?
miR-122 inh: 2

What do the screens show for `Cc1ccc(-n2c(Cc3ccccc3)n[nH]c2=S)cc1`?
miR-122 inh: 41*

Compound activity from PubChem BioAssay.
